This passage reports inhibition results from PubChem BioAssay AID588850 (Sanford-Burnham Center for Chemical Genomics, 2011).

The campaign covered roughly 360,000 compounds. About 3,100 (0.86%) were called active. Many of the other results were omitted from the sample, so actives are more common in it than they were. Unmarked numbers belong to inactive results.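 How the source made its calls: active means at least 50% inhibition at 5 µM, scaled per plate between neutral and stimulator controls; inactive means the rest.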

The test is described as follows: NF-kB reporter blockers in CF airway cells – cell-based, GFP fluorescence, uHTS, primary screen (AID 588850).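 Further: PAF is a Pseudomonas aeruginosa culture filtrate used as stimulus; plate controls were PAF-stimulated DMSO wells for no effect and unstimulated DMSO wells for full effect.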 The note with it: KKLEB NF-kB-GFP reporter, PAF-induced, GFP fluorescence overnight; at 5 µM; stronger effect = higher value.
A word on the inhibition: it is the drop in the measured response relative to a control, in per cent. Consider `Cc1cc(-c2ccccc2)n2nc(C)c(-c3ccccc3)c2n1`, for which the inhibition is 5.2%.

In the case of `CSc1ccccc1C(=O)Nc1cccc(C(C)=O)c1`, the inhibition was -14.6%.

As to `Clc1ccc2nc(CSc3ccccc3)cn2c1`, the inhibition is -13.5%.

`CCC(=O)N1CCC(C)(C(=O)Nc2cc(OC)c(OC)c(OC)c2)C1` (stereo not drawn): the inhibition is 13.9%.

As to `COC(c1ccccc1)(c1ccccc1)C(Oc1nc(C)cc(C)n1)C(=O)O` (stereo not drawn), the inhibition was 3.3%.

Regarding `CCOc1ccc(S(=O)(=O)NCCC(=O)NNC(=O)c2ccc(F)cc2)cc1`, the inhibition was 9.6%.

Regarding `S=C(NN=Cc1ccccn1)Nc1ccccn1`, the inhibition was 73.7% (active).

On to `O=C(NCc1ccncc1)c1ccc(NS(=O)(=O)c2cccc([N+](=O)[O-])c2)cc1`, for which the inhibition is 8.5%.

For `COc1ccccc1-c1nnc2n1N=C(c1ccc(OC(F)F)c(OCC3CC3)c1)CS2`, the inhibition is 49.1%.

As to `CCn1c(SCC(=O)Nc2ccccc2F)nc2c(c1=O)SC(C)C2` (stereo not drawn), the inhibition was 6.5%.

Turning to `CCCCc1nc2ccc(F)cc2cc1C`, the inhibition is -14.3%.

In the case of `CC1(C(=O)NS(=O)(=O)c2ccccc2)CCN1C(=O)c1ccccc1` (stereo not drawn), the inhibition is -17.7%.

For `Cc1cc(C)c(S(=O)(=O)c2cc(F)ccc2C)c(=O)[nH]1`, the inhibition is -12.1%.

`Cc1cccc(-n2ncc(Cl)c(Cl)c2=O)c1`: the inhibition is 85.5% (active).

As for `COc1ccccc1OCc1ccc(C(=O)N2CCN(C)CC2)o1`, the inhibition is 6.4%.

`O=C(Nc1ccc2c(c1)OCO2)C1CC(c2c(F)cccc2Cl)=NO1` (stereo not drawn): the inhibition was 13.8%.

On to `CC(C)=CCN1CCN(CCCc2ccccc2)CC1CCO` (stereo not drawn), for which the inhibition was 1.3%.

With `CC1CCCC(NC(=O)COC(=O)c2ccccc2C(=O)N(C)C2CCCCC2)C1C` (stereo not drawn), the inhibition was 17.7%.

Consider `COc1ccc(-c2cc(C(=O)NCCCN3CCCC3=O)c3ccccc3n2)cc1OC`, for which the inhibition is -14%.

Turning to `Cc1cccc2sc(N(CCCN(C)C)C(=O)CCS(=O)(=O)c3ccccc3)nc12`, the inhibition was 85.7% (active).

In the case of `O=C(/C=C/c1ccc(Cl)c([N+](=O)[O-])c1)c1ccc(O)cc1`, the inhibition is 66.4% (active).

On to `COc1cc(C2CC(=O)Oc3cc(OC)c(OC)c(OC)c32)cc(OC)c1OC` (stereo not drawn), for which the inhibition was -6.8%.

As to `Cc1cc(NC(=O)CS(=O)(=O)c2cn(C)c3ccccc23)no1`, the inhibition is -0.5%.
